Only a selection was taken, and hits are over-represented in it overall.
Shiga toxin inh: Shiga toxin inhibition. inhibition, % at 38.7 µM. Vero cells, Shiga toxin protein synthesis inhibition reporter. AID 2315. actives 9.2% (n = 290,000); in the data active = inhibition mostly above about 28%, no sharp cut-off; inactive = mostly below about 43%; also: 0% is about no effect
TbPYK inhibitor: inhibitors of Trypanosoma brucei pyruvate kinase; TbPYK enzyme, Kinase-Glo Plus ATP luminescence, 45 min; actives 0.12% (n = 410,000); Potency, µM (top dose mostly 76.8 µM), for the others: at the highest dose activity, negative = inhibition, hits mostly inhibitors; also: potency is read from the fitted curve at half-maximal effect; % is scaled to controls: 0 for no effect and ±100 for the full control effect; nearly all actives have a fitted effect of over 50% in size
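Assay buffer: 50 mM TEA pH 7.2, 100 mM KCl, 10 mM MgCl2, 0.05% BSA, 0.01% Tween-20. Pyruvate kinase from T. brucei plus substrate met compound, then ADP (130 uM final). Luminescence was read post 45 min RT.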
Cycloheximide cs: affects cycloheximide protein synthesis inhibition readout, counter-screen. cell reporter, cycloheximide protein synthesis inhibition counterscreen. max response, %. actives 12% (n = 300,000). AID 2314; in the data active = max response mostly above about 13%, no sharp cut-off; inactive = mostly below about 14%; also: read at 38.3 µM for the half of the compounds with a filed dose; 0% is about no effect
LmPK inhibitor: blocks Leishmania mexicana pyruvate kinase activity. purified LmPK, Kinase-Glo ATP luminescence, 1 h. Potency, µM (doses to about 57.5 µM), inactives show at the top dose activity change, negative = inhibition, usual class: inhibitors. actives 0.37% (n = 290,000). AID 1721; also: potency is read from the fitted curve at half-maximal effect; % is scaled to controls: 0 for no effect and ±100 for the full control effect
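Pyruvate kinase activity monitored as ATP production (luciferase luminescence). Conditions: 0.1 nM enzyme, 0.5 mM PEP, 0.1 mM ADP, 1 h, RT; normalized against uninhibited and no-enzyme wells.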
Sm TGR block: inhibitors of Schistosoma mansoni thioredoxin glutathione reductase; AID 485364; Potency, µM (top dose mostly 114 µM), for inactives: top-dose activity change, negative = inhibition, usual class: inhibitors; actives 3% (n = 360,000); purified TGR, DTNB reduction, TNB absorbance 405 nm; also: potency is read from the fitted curve at half-maximal effect; % is scaled to controls: 0 for no effect and ±100 for the full control effect; nearly all actives have a fitted effect of over 60% in size
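TGR 20 nM + NADPH 100 uM (dispensed conc.), cpd preinc 15 min RT; start with NADPH (500 uM addition) then DTNB (15 mM addition). Kinetic TNB absorbance, 405 nm filter. Four-parameter Hill fit across titration.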
FBPA Giardia inh: Giardia lamblia aldolase inhibition; Potency, µM (highest dose often 59.6 µM), inactives show at the highest dose activity, negative = inhibition, usual class: inhibitors; purified Giardia FBPA; actives 0.71% (n = 290,000); AID 2451; also: potency is read from the fitted curve at half-maximal effect; % is scaled to controls: 0 for no effect and ±100 for the full control effect; nearly all actives have a fitted effect of over 55% in size
Target sequence (A8B2U2 whole entry, looked up): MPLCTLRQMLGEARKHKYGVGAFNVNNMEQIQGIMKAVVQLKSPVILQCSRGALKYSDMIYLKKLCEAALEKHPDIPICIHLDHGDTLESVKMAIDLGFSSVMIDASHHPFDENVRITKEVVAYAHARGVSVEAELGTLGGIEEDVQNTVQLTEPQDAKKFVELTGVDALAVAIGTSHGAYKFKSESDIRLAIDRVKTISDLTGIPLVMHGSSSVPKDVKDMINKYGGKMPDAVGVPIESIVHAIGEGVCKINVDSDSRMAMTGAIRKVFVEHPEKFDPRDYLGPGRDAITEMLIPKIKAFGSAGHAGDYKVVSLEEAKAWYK
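40 nM FBPA preincubated 10 min at RT with compound (up to 57.5 uM final), then substrate plus GAPDH/TPI/NAD/arsenate coupling and diaphorase/resazurin added. Fluorescence read after 20 min at RT, 525/598 nm.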
The depositor's hits bear a star; i = inactive; ? = inconclusive; . = not tested or not shown; [ ] = dose if it differs, or a comment. Unless noted, calls follow the shape of the dose curve; as a rule, active = well fitted curve in the direction sought with a large enough effect; inconclusive = small, poorly fitted or top-dose-only effect, or another doubt; inactive = no such curve, though single readings can be large; an effect the other way counts as inactive or inconclusive.

SMILES	Shiga toxin inh	TbPYK inhibitor	Cycloheximide cs	LmPK inhibitor	Sm TGR block	FBPA Giardia inh
Cc1cc(C(=O)N/N=C/c2ccc3c(c2)OCO3)c(C)n1-c1ccc(F)cc1	62*	-3%	27*	12%	-19%	-14%
C/C=C1/C[N+]2(C)CCC34C(=C(C=O)[C@H]1C[C@@H]32)Nc1ccccc14 (stereo partly drawn)	.	-8%	.	.	28µM*	.
Cc1ccc2c(c1)CC1(CN2C)C(=O)OC2(CCCCC2)OC1=O	-17	0%	5	14µM*	?	?
CCC(CC)C(=O)Nc1ccc(-c2cn3cccnc3n2)cc1	31*	3%	14*	1%	6%	6%
Cc1ccc(N)c(C)c1	.	1%	.	.	-2%	.
COC(=O)c1ccc(C2CC(=O)Nc3c2c(C)nn3-c2nc(C)cc(C)n2)cc1 (stereo not drawn)	.	-12%	.	.	0%	.
O=C(NCc1ccccn1)c1ccc(CS(=O)(=O)Cc2ccc(Cl)cc2)o1	-5	7%	-1	0%	28µM*	0%
Cc1ccc(-c2noc(C3CCCN(C(=O)c4ccccc4)C3)n2)o1 (stereo not drawn)	59*	-4%	41*	-14%	56µM*	0%
O=C1CCC(C2CCc3cc(O)ccc3C2)C1 (stereo not drawn)	.	-4%	.	.	.	.
Cc1ccccc1CS(=O)(=O)Cc1ccc(C(=O)NCc2ccccn2)o1	-11	-4%	-3	-4%	13µM*	-1%
O=S(=O)(c1cccnc1)N1CCn2cccc2C1c1ccccc1F (stereo not drawn)	.	0%	.	.	32µM*	.
C(=N\N1CCN(c2ccccn2)CC1)/c1ccccn1	37*	-8%	49*	-17%	0%	-4%
COc1ccc(NC(=O)c2ccc(C)cc2Cl)c([N+](=O)[O-])c1	i	-10%	37*	6%	8%	.
CC(C)(C)c1ccc(-c2conc2N)cc1	111*	6%	48*	-3%	1%	8%
CCN(CCn1cccn1)Cc1cn[nH]c1-c1ccc(-c2ccccc2)cc1	42	3%	11	3%	-13%	-14%
Cn1cnnc1SCc1ccc(C(=O)N/N=C(\CCC(=O)O)c2ccc(C(C)(C)C)cc2)cc1	32*	?	14*	0%	-19%	-1%
CN(c1ccccc1)c1ccc(/C=N/N2CCOCC2)cc1	61*	-9%	84*	-3%	-3%	3%
CCc1ccccc1N1CC(c2nc3ccccc3n2CCCOc2ccc(Cl)cc2)CC1=O (stereo not drawn)	.	-30%	.	.	0%	.
Cc1nc(SCC(=O)N(CC(C)C)C2CCS(=O)(=O)C2)c2c(C)c(C)sc2n1 (stereo not drawn)	.	5%	.	.	-13%	.
O=C(c1cc(-c2ccc(Cl)cc2Cl)on1)N1CCCC1	89*	-1%	23*	-15%	1%	7%
Cc1ccc(-c2onc3ccc(C(=O)O)cc23)cc1	180*	-1%	92*	-4%	?	2%
CC/C(C)=N/NC(=S)NCc1ccco1	-4	-3%	-2	-3%	-33%	?
O=C(Nc1ccc(F)cc1)Oc1ccccc1N1CCOCC1	1	4%	10	8%	-4%	-2%
O=C(Cn1ncc2c1-c1ccccc1OC2)N1CCN(Cc2ccccc2)CC1	-2	5%	-1	4%	-26%	2%
COCCn1c(C)cc(O)c(C(c2ccccc2Cl)N2CCN(c3ccccc3)CC2)c1=O (stereo not drawn)	.	-5%	.	.	3.2µM*	.
SMILES	Shiga toxin inh	TbPYK inhibitor	Cycloheximide cs	LmPK inhibitor	Sm TGR block	FBPA Giardia inh
COc1ccc(C(=O)/C=C/Nc2c(C)n(C)n(-c3ccccc3)c2=O)c(OC)c1	-5	-21%	-2	3%	?	-6%
COc1ccccc1/C=C/c1ccc2cccc(O)c2n1	82*	12%	40*	-8%	34%	-16%
Cc1cccc(NC(=O)CSCC(=O)N2CCN(C(=O)c3ccco3)CC2)c1	.	5%	.	.	7%	.
Cc1ccc(CN(Cc2ccco2)C(=O)c2oc3c(C)c(C)ccc3c2C)cc1	.	0%	.	.	?	.
COc1cccc(N=CC2=C(O)CCCC2=O)c1	31	3%	30*	0%	-2%	3%
O=c1c2c([N+](=O)[O-])cc([N+](=O)[O-])cc2sn1Cc1ccccc1	-3	1.6µM*	-5	-6%	0%	-23%
Cc1ccc(NC(=O)C(=O)Nc2ccccn2)cc1	69*	-12%	38*	?	1%	2%
Cc1ccc(CNC(=O)c2cc(C)nc3c2c(C)nn3-c2ccc(C)cc2)cc1	.	10%	.	.	12%	.
Cc1cc(Cl)ccc1OCC(=O)OCC(=O)c1c(N)n(C)c(=O)n(C)c1=O	.	2%	.	.	-5%	.
c1ccc(Nc2ccccc2)cc1	.	-2%	.	.	-2%	.
Cc1ccc(NC(=S)NCC2CCN(C(C)c3ccccc3)C2)cc1 (stereo not drawn)	-15	-8%	-2	-2%	?	?
Cc1ccccc1CCNC(=O)C1CC(O)CN1C(=O)Nc1ccccc1 (stereo not drawn)	-4	4%	-3	-1%	-20%	-3%
CCOC(=O)c1nc(C)n(-c2cc(OC)c(Cl)cc2Cl)n1	41*	-1%	46*	10%	-2%	3%
CCOc1ccc(NC(=S)NC(=O)c2c(Br)cnn2C)c([N+](=O)[O-])c1	-1	-6%	-2	3%	-6%	-5%
CCOC(=O)CN1C(=O)/C(=C/c2c(F)cccc2Cl)Oc2ccccc21	19*	13%	19*	2%	7%	-3%
CCCN1CN(Cc2ccco2)c2nc3ccccc3n2C1	49	-16%	36*	3%	4%	2%
Cc1cccc(C(=O)Nc2ccc(C(=O)N/N=C/c3ccc(C)o3)cc2)c1	15	-5%	7	-3%	?	-10%
COC(=O)C1=C(C(=O)OC)C2C(C)=CC(C)=CN2C(C(=O)OC)=C1C(=O)OC (stereo not drawn)	-3	0%	-2	0%	40µM*	-28%
COC(=O)C1=C(c2ccc(C(C)=O)cc2)C[C@@H]2CC[C@H]1N2C	.	4%	.	.	-7%	.
CC(C)(C)c1ccc(/C=N/N2CCN(c3ccccn3)CC2)cc1	21	-4%	9	1%	-2%	4%
Cc1nc(CS(=O)(=O)c2ccccc2)cc(Sc2ccc(Cl)cc2)n1	55*	-6%	27*	8%	-5%	-2%
Cc1cccc(NC(=O)Nc2ccc(C)c(C)c2)n1	54*	-3%	24*	2%	8%	2%
COc1ccc(C(=O)/C=C/Nc2ccccn2)c(OC)c1	57*	-3%	52*	-9%	7%	-1%
COC(=O)NC(CC(C)=O)c1ccc2c(c1)OCO2 (stereo not drawn)	.	.	.	.	.	-1%[12.9 µM]
CC(=O)c1ccc(N2CCN(c3ncnc4c3c(-c3ccccc3)cn4-c3ccc(Cl)cc3)CC2)cc1	.	-2%	.	.	3%	.
O=c1c2ccccc2[nH]c(=S)n1CCN1CCCC1	55	-6%	0	2%	-2%	-8%

Screens from PubChem BioAssay.
